# PubChem BioAssay (NCI)
# About 83,000 compounds went through this panel and 20% of them were active in at least one assay; those are over-represented in the sample as a whole.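 Activity criterion: percent growth below 10, measured after cells in 96-well plates were exposed to a single compound concentration for 48 hours.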 A number with no mark means an inactive call. The source made the active and inactive calls.
# Tests used:
# Assay in all cases: NCI-60 one-dose screen, 48 h (100 = growth as untreated, 0 = no growth, -100 = all killed)
# Conditions in all cases: 10 µM unless noted
# T-47D breast = tested on: T-47D breast
# BT-549 breast = tested on: BT-549 breast
# MDA-MB-435 melanoma = tested on: MDA-MB-435 melanoma
# SW-620 colon = tested on: SW-620 colon
# MCF7 breast = tested on: MCF7 breast
# HCT-116 colon = tested on: HCT-116 colon
# HCC-2998 colon = tested on: HCC-2998 colon
# KM12 colon = tested on: KM12 colon
SMILES,growth (T-47D breast),growth (BT-549 breast),growth (MDA-MB-435 melanoma),growth (SW-620 colon),growth (MCF7 breast),growth (HCT-116 colon),growth (HCC-2998 colon),growth (KM12 colon)
CCOC(=O)c1c(C(=O)c2cn(C)c3ccc(Br)cc23)c(-c2cn(C)c3ccc(Br)cc23)n(NC(=O)OC(C)(C)C)c1C,58.8% [100 µM],39.2% [100 µM],96.5% [100 µM],91.8% [100 µM],78.3% [100 µM],54% [100 µM],111% [100 µM],89.4% [100 µM]
CCOC(=O)C1=C(N)Oc2c(sc3c(F)cccc23)C1c1ccc(O)cc1 (stereo not given),26.5%,23.3%,5.63% (active),31.1%,14.9%,26%,38%,24%
COc1cc(-c2nccc3[nH]c(-c4ccc5cc[nH]c5c4)nc23)cc(OC)c1OC,30.5%,18.4%,5.17% (active),-15.6% (active),2.12% (active),4.37% (active),-19.2% (active),3.62% (active)
CCCc1c(OC(=O)c2ccccc2)nc2[nH]c(=O)sc2c1C,89.7%,95.1%,103%,95.3%,92.9%,98%,93.5%,101%
N#CSCC1CC(O)(c2ccccc2)CC(c2ccc(F)cc2)O1 (stereo not given),12.5%,-9.66% (active),0.665% (active),-58.8% (active),-17% (active),-60.4% (active),72%,-49.3% (active)
O=C1C(Cl)=C(Nc2ccc(S(=O)(=O)N3CCOCC3)cc2)C(=O)c2ccccc21,69.8%,45.9%,88.1%,32.5%,58.9%,4.7% (active),106%,64.5%
C=C1C(=O)O[C@H]2[C@H]1CC/C(COC(=O)c1cc3ccccc3s1)=C\CC[C@@]1(C)O[C@@H]21,-50.2% (active),-59% (active),-71% (active),-67.4% (active),-41.9% (active),-83.8% (active),-76.6% (active),-59.7% (active)
NS(=O)(=O)c1ccc(N=Nc2c(O)n(Cc3ccccc3)c3ccc(Cl)cc23)cc1,79.4%,81.2%,79.4%,79.9%,75.3%,69.3%,101%,88.5%
CCc1ccccc1-n1c(-c2ccc(OC)cc2)cc(-c2ccc(OC)cc2)c(C#N)c1=O,90.6%,101%,104%,93.9%,93%,51.1%,97.1%,92.5%
Nc1c(C(=O)Nc2ccncc2)sc2nc3c(cc12)C(O)CCC3 (stereo not given),74.3%,113%,101%,99.7%,93.8%,83.4%,96.7%,109%
COc1cc2ncnc(Nc3ccc(S(=O)(=O)Nc4cc(C)on4)cc3)c2cc1OCCCN1CCN(c2ccc(F)cc2)CC1,89.6%,119%,105%,100%,96.8%,108%,115%,107%
COc1cc2c(cc1OC)C(C)N(S(N)(=O)=O)CC2 (stereo not given),93.1%,91.8%,110%,107%,103%,89.4%,98.1%,112%
Nc1cnc(C(=O)NNc2nc3cc(F)ccc3n3cccc23)cn1,35.5%,52.9%,38.9%,36%,16.6%,36%,48.4%,24.7%
C=CCc1c(O)c(C(=O)/C=C/c2ccccc2)c(OC)c2ccoc12,41.3%,34.3%,26.4%,39.9%,16.1%,22.9%,50.4%,45.2%
c1ccc(Cn2cc3c(c2)-c2oncc2CC3)cc1,42.1%,82.9%,-34.7% (active),23.9%,18.8%,9.28% (active),4.68% (active),13.6%
